Reference: PubChem BioAssay (NCATS)
Inconclusive results are not listed. Unmarked numbers belong to inactive results. Calls of active or inactive are those of the source. The call rests on the fitted dose curve; in most records, active means well fitted cell-killing curve with a large enough effect; inconclusive means small, poorly fitted or top-dose-only effect, or effect the other way; inactive means flat fitted curve, though single readings scatter.

Each compound was assayed on JEG-3 (assay: Primary qHTS to identify gynecologic anti-cancer compounds using libraries of approved drugs and bioactive compounds (AID 1345084; further: nearly all actives have a fitted effect of over 55% in size)). Settings: Gynecologic cancer cell panel viability, ATPlite luminescence, 48 h; series mostly up to 57.5 µM; activity change, negative = cytotoxicity: at the top concentration.
Outline: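 Cells, 1,000 per well, were allowed to settle for 16 h at 37 C before compound addition. Five concentrations were tested for 48 h, and viability was read by ATPlite luminescence after 15 min at room temperature.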
On the % scale 0 is the no-effect control and ±100 the full control effect; potency means the concentration at half of the fitted maximal effect.

| Compound | activity change, negative = cytotoxicity | Potency |
| --- | --- | --- |
| CCc1cncnc1N1CCN(Cc2nc3ccc(C(F)(F)F)cc3[nH]2)CC1 | -6.13% |  |
| N#CC[C@H](C1CCCC1)n1cc(-c2ncnc3[nH]ccc23)cn1 | 15.6% |  |
| Cn1cnc([N+](=O)[O-])c1Sc1ncnc2nc[nH]c12 |  | 3.16 µM (active) |
| O=C(NOC[C@H](O)CO)c1ccc(F)c(F)c1Nc1ccc(I)cc1F | -2.59% |  |
| CCC(C)(C)C(=O)O[C@H]1C[C@@H](C)C=C2C=C[C@H](C)[C@H](CC[C@@H]3C[C@@H](O)CC(=O)O3)[C@H]21 | 22.3% |  |
| Cc1oncc1C(=O)Nc1ccc(C(F)(F)F)cc1 |  | 25.1 µM (active) |
| CCc1cc(Nc2nccc(-c3c(-c4ccc(OC)c(C(=O)Nc5c(F)cccc5F)c4)nc4ccccn34)n2)c(OC)cc1N1CCC(N2CCN(S(C)(=O)=O)CC2)CC1 | -13% |  |
| COc1ccccc1[C@H](c1cccc2ccccc12)[C@@](C)(C#N)C(=O)N1CCC(c2cccc(C(F)(F)F)c2)CC1 | 0.745% |  |
| C#Cc1cccc(Nc2ncnc3cc(OCCOC)c(OCCOC)cc23)c1 |  | inactive |
| COc1cccc2cc(-c3nc(C4CCC(C(=O)O)CC4)n4ncnc(N)c34)[nH]c12 (stereo not given) | -5.14% |  |
| Cc1cc(Nc2nc(N[C@@H](C)c3ncc(F)cn3)ncc2Cl)n[nH]1 | -12.5% |  |
| Nc1nc2c(ncn2COCCO)c(=O)[nH]1 | -0.361% |  |
| CCOc1ccn(-c2ccc(F)cc2)c(=O)c1C(=O)Nc1ccc(Oc2ccnc(N)c2Cl)c(F)c1 | 11% |  |
| CC1(C)CNc2cc(NC(=O)c3cccnc3NCc3ccncc3)ccc21 | -6.42% |  |
| N[C@@H]1CONC1=O | -3.66% |  |
